Source: PubChem BioAssay (National Center for Advancing Translational Sciences (NCATS))
p53null 39C tox: selectivity test: cytotoxicity in p53 null cells, nonpermissive temperature; H1299 p53-null (neo) cells, 39C, ATPlite viability, 24 h; Potency, µM (top dose mostly 46.1 µM), without a hit: at the highest dose activity, negative = cell killing, actives largely listed as cytotoxic; hit rate 0.97% among 55,000;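 further: 0% = DMSO only and -100% = full killing by 100 µM tamoxifen; nearly all actives have a fitted effect of over 50% in size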
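Concentration-response (up to 46 uM) was run for 24 h at the nonpermissive 39C on H1299-p53A138V or H1299-neo cells. ATP content was measured with ATPlite luminescence. AC50 values were Hill-modeled after normalizing between DMSO and 100 uM tamoxifen killing.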
S16 F2sN tox: toxic to S16 Pmp22-F2sN Schwann cells; S16 Pmp22-F2sN Schwann cells viability, CellTiter-Glo, 24 h; Potency, µM (top dose mostly 57.5 µM), without a hit: at the top dose activity change, negative = cytotoxicity, actives largely listed as cytotoxic; hit rate 0.48% among 43,000; further: nearly all actives have a fitted effect of over 65% in size
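S16 Schwann cells carrying the Pmp22-F2sN reporter, seeded in 1536-well format, were exposed to library compounds for 24 h at 37C. Viability was read as CellTiter-Glo luminescence after 15 min at room temperature.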
OvCa metastasis: ovarian cancer metastasis inhibition, 3D TME model. Potency, µM (series often up to 45.8 µM), for inactives: at the highest dose activity change, negative = inhibition, usual class: inhibitors. SKOV3ip1-GFP adhesion/invasion on 3D omental model, fluorescence. hit rate 0.1% among 46,000. AID 1963576;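 further: plate controls were DMSO wells for no effect and tomatine positive control wells for full effect; nearly all actives have a fitted effect of over 65% in size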
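Primary human omental fibroblast/mesothelial 3D culture pre-formed 48 h. SKOV3ip1-GFP cells added with compounds (0.36-46 umol/L), incubated 2 h RT/16 h 37 C, fixed; GFP cells quantified at 488/509 nm.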
p53null 32C tox: p53 null cell cytotoxicity, permissive temperature. Potency, µM (highest dose often 46.1 µM), inactives show top-dose activity change, negative = cytotoxicity, most hits filed as cytotoxic. H1299-neo p53 null cells, ATP luminescence, 24 h, 32C. hit rate 0.62% among 55,000;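 further: 0% = DMSO only and -100% = full killing by 100 µM tamoxifen; nearly all actives have a fitted effect of over 55% in size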
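Overnight 37C seeding (600 cells/well) of H1299-neo preceded a 24 hr, 32C exposure to compounds up to 46 uM. ATP levels, read by luminescence after 20 min at RT, indicated surviving cells.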
PMP22 txn prim: PMP22 gene transcription modulation | S16 Pmp22-F2sN Schwann cells (luciferase reporters placed in the Pmp22 gene), FLuc/NLuc coincidence luminescence, 24 h | hit rate 2% among 43,000 | Potency, µM (highest dose often 57.5 µM), without a hit: at the top dose activity change, negative = inhibition, actives largely listed as inhibitors | AID 1508649; active means clear falling dose curves in both reporters; inconclusive means both reporters move, but less clearly or upward; inactive means either reporter flat; the % is the NLuc reporter signal
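S16(c9) Schwann cells with FLuc/NLuc coincidence reporter in the Pmp22 3' UTR; compounds pin-transferred, 24 h at 37C. Dual-luciferase read: FLuc first, then NLuc after Stop&Glo, each 10 min at room temperature.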
pS6 MEF inh: reduces mTORC1 signaling in Tsc2 and p53 null MEF cells | Tsc2-/- p53-/- MEF, phospho-rpS6 immunofluorescence/PI, 24 h | Potency, µM (top dose mostly 38.3 µM), for inactives: top-dose activity change, negative = inhibition, actives largely listed as inhibitors | hit rate 0.78% among 44,000 | AID 493208;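 further: plate controls were DMSO for no effect and rapamycin for full effect; nearly all actives have a fitted effect of over 50% in size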
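Readout is phospho-S6 Alexa 488 signal normalized to PI per well, reported as % active cells with thresholds set from rapamycin (7.5 nM) and DMSO controls. Cells: Tsc2-/-, p53-/- MEFs, 24 hrs compound at 37 C; PI cell number serves as viability.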
Numbers without * were called inactive; i = inactive; ? = inconclusive; nt = no result given. In the library only some 3% were active in any assay of this set; here they are far more common. Unless noted, the call rests on the fitted dose curve; in most records, active means well fitted curve in the direction sought with a large enough effect; inconclusive means small, poorly fitted or top-dose-only effect, or another doubt; inactive means no such curve, though single readings can be large; an effect the other way counts as inactive or inconclusive. Unless noted, on the % scale 0 is the no-effect control and ±100 the full control effect; potency means the concentration at half of the fitted maximal effect.

SMILES	p53null 39C tox	S16 F2sN tox	OvCa metastasis	p53null 32C tox	PMP22 txn prim	pS6 MEF inh
CCN(CC)CCn1c(=N)n(CCOc2ccccc2Cl)c2ccccc21	3.2µM*	28µM*	?	-21%	?	5.8µM*
CCc1c(C)c2ccc(O)c(CN3CCN(c4ccc(OC)cc4)CC3)c2oc1=O	10µM*	nt	-10%	?	nt	0%
Cc1cccc(-c2[nH]ncc2-c2ccc3ncccc3n2)n1	nt	nt	-6%	nt	nt	nt
COCCCNC(=O)c1oc2c(c1C)-c1nn(Cc3cccc(Cl)c3)cc1CC2	18µM*	?	0%	20%	?	7%
c1ccc(CNc2nc(N3CCOc4ccccc43)nc3c2CCCC3)cc1	nt	nt	3%	nt	nt	nt
COc1cc(NC(=O)c2cccc(F)c2)ccc1NC(=O)c1cc2ccccc2o1	-2%	0%	1%	0%	-11%	16µM*
O=C(NCc1ccccc1)[C@H](Cc1ccccc1)NC(=O)[C@@H]1O[C@@H]1C(=O)NCCc1ccc(O)cc1	nt	nt	-5%	nt	nt	nt
O=c1cc(-c2ccccc2)nc2cc(-c3ccc(F)cc3)[nH]n12	?	25µM*	-16%	?	-9%	-25%
COC(=O)c1c(SCC(=O)Nc2cc(C)cc(C)c2)[nH]c2ccccc2c1=O	?	-12%	i	?	?	-10%
CO[C@H]1C[C@@H]2CC[C@@H](C)[C@@](O)(O2)C(=O)C(=O)N2CCCC[C@@H]2C(=O)O[C@H]([C@H](C)C[C@@H]2CC[C@H](OP(C)(C)=O)[C@H](OC)C2)CC(=O)[C@H](C)C=C(C)[C@@H](O)[C@@H](OC)C(=O)[C@H](C)C[C@H](C)C=CC=CC=C1C	nt	nt	12%	nt	nt	nt
N[C@@]1(C(=O)O)CS(=O)(=O)[C@H]2[C@H](C(=O)O)[C@H]21	nt	nt	-15%	nt	nt	nt
COc1ccc(-c2cc(C(F)(F)F)nc(NCCc3ccccc3)n2)cc1	-22%	?	-6%	-7%	-63%	0%
CNC(=O)c1ccc2cc(C3(O)CCn4cncc43)ccc2c1 (stereo not given)	nt	nt	6%	nt	nt	nt
CC[C@]1(O)C[C@@H]2CN(CCc3c([nH]c4ccccc34)[C@@](C(=O)OC)(c3cc4c(cc3OC)N(C=O)[C@@H]3C45CCN4CC=C[C@](CC)([C@H]45)[C@@H](OC(C)=O)[C@]3(O)C(=O)OC)C2)C1 (stereo not given in full)	nt	nt	-26%	nt	nt	nt
CCc1c(C)sc2c1CCN(Cc1ccccc1)C2c1ccccc1 (stereo not given)	8%	?	11%	39%	5.7µM*	4%
Nc1cccc2c1C(=O)N(C1CCC(=O)NC1=O)C2=O (stereo not given)	nt	nt	-8%	nt	nt	nt
Cc1cccc(N2CCN(c3ncnc4c3nc3n4CCCCC3)CC2C)c1 (stereo not given)	?	8.9µM*	?	-3%	4.4µM*	9.3µM*
Cc1ccc(-n2ncc3c(Nc4cccc(Cl)c4)ncnc32)c(C)c1	8%	0%	10µM*	3%	-40%	0%
Cc1ccccc1CCNC(=O)c1ccc2c(c1)nc1n2CCC(C)C1 (stereo not given)	?	22%	i	10µM*	?	4%
CC(=O)c1ccc(NS(=O)(=O)c2cc(-c3cnc(C4CC4)o3)ccc2C)cc1	12%	?	i	-1%	?	-19%
CCOc1cc(CNCCSc2nnnn2C)cc(Cl)c1OCc1ccc(Cl)cc1	11µM*	-12%	?	?	?	16µM*
Oc1ccc2ccccc2c1SSc1c(O)ccc2ccccc12	nt	nt	26µM*	nt	nt	nt
OC[C@H]1OC(O)C[C@@H](O)[C@H]1O (stereo not given in full)	nt	nt	3%	nt	nt	nt
COc1c(C)cnc(Cn2cnc3c(Cl)nc(N)nc32)c1C	nt	nt	13%	nt	nt	nt
CC(C)C[C@H](NC(=O)CNC(=O)c1cc(Cl)ccc1Cl)B(O)O	nt	nt	-9%	nt	nt	nt
SMILES	p53null 39C tox	S16 F2sN tox	OvCa metastasis	p53null 32C tox	PMP22 txn prim	pS6 MEF inh
COc1ccc(NC(=O)c2oc3ccc4c(c3c2C)C(=O)CC(C)(C)O4)cc1OC	3.2µM*	6%	6%	13µM*	?	1%
CCc1ccc(S(=O)(=O)Nc2cccc(-c3ccc(N4CCC(C)CC4)nn3)c2)s1	13µM*	nt	4%	10µM*	nt	3%
Fc1ccc(-c2nnc(-c3ccc(Cl)cc3Cl)o2)cc1	11µM*	nt	nt	6.3µM*	nt	nt
O=C(Nc1cccc(Br)c1)c1cccc(S(=O)(=O)N2CCCCCC2)c1	nt	nt	-1%	nt	nt	nt
CC1CCCN(CCCNC(=O)c2cc3c(Cl)nc4ccccc4c3s2)C1 (stereo not given)	-29%	?	-6%	2%	?	18µM*
COc1ccc(Cl)cc1NC(=O)CSc1nnc2[nH]c(=O)cc(-c3ccccc3)n12	10%	2%	-3%	2.5µM*	?	-7%
COC(=O)c1c(C)oc2ccc(N(C(=O)Oc3ccccc3)S(=O)(=O)c3ccc(C(C)(C)C)cc3)cc12	31%	-21%	-14%	15%	6.6µM*	5%
CC(C)n1cnc2c(NCCCCCCNC(=O)OC(C)(C)C)nc(NCCO)nc21	nt	nt	-2%	nt	nt	nt
C[C@H](CCC(=O)O)[C@H]1CCC2C3C[C@H](O)[C@@H]4C[C@H](O)CC[C@]4(C)C3CC[C@@]21C (stereo not given in full)	nt	nt	21%	nt	nt	nt
CCc1c(O)cc(O)c(C(=O)c2ccc(OCCN3CCOCC3)c(OC)c2)c1CC(=O)N(CCOC)CCOC	nt	nt	14%	nt	nt	nt
COc1ccc(C2c3c(-c4ccccc4O)n[nH]c3C(=O)N2CCc2ccccc2)cc1 (stereo not given)	?	?	i	44%	?	?
COc1ccc(CCN2C(=O)c3[nH]nc(-c4ccccc4O)c3C2c2cccc(OC)c2)cc1 (stereo not given)	19%	?	-31%	6%	?	15µM*
O=C1NC(=O)C(c2cnc3ccccn23)=C1c1cn2c3c(cccc13)CN(C(=O)N1CCOCC1)CC2	nt	nt	-12%	nt	nt	nt
